In PubChem BioAssay (NCI) one finds growth data, which are given here for seven molecules.

About 83,000 compounds went through this panel and 20% of them were active in at least one assay; those are over-represented in the sample as a whole.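 In brief: 96-well plates, 48 h treatment, single concentration, percent growth endpoint.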 A number with no mark means an inactive call. Calls of active or inactive are those of the source. The calls were made as follows: active = growth percent below 10; inactive = the rest.

Test systems include K-562 leukemia; MALME-3M melanoma; MDA-MB-231 breast; RXF 393 renal; SF-268 CNS; SF-295 CNS; SF-539 CNS; UACC-257 melanoma; M14 melanoma; HCT-15 colon; HT29 colon; SNB-75 CNS; SNB-19 CNS; U251 CNS; PC-3 prostate; SK-MEL-5 melanoma; UACC-62 melanoma; LOX IMVI melanoma; SK-MEL-28 melanoma; SK-MEL-2 melanoma.
What all share (assay): NCI-60 one-dose screen, 48 h (100 = growth as untreated, 0 = no growth, -100 = all killed)
Common to all, as to conditions: 10 µM

As for `Cc1nc2ccccc2c(N)c1-c1cc(C)c2c(C)nc3ccccc3c2n1`, the growth in the test with K-562 leukemia is -36.1% (active); in the test with MALME-3M melanoma it was 95.3%; in the test on MDA-MB-231 breast, -80.2% (active); with RXF 393 renal, -80.3% (active); with SF-268 CNS, -67.5% (active); in the test on SF-295 CNS, 85.2%. Besides, the growth was -71.9% (active) in the test with SF-539 CNS; 105% with UACC-257 melanoma; 39.3% with M14 melanoma; -90% (active) in the test with HCT-15 colon; -93.5% (active) with HT29 colon; -77.6% (active) in the test with SNB-75 CNS. Moreover, the growth in the test on SNB-19 CNS was 22.6%; in the test with U251 CNS, -76.6% (active); with PC-3 prostate it was -18.5% (active); in the test with SK-MEL-5 melanoma it was 62.1%; in the test on UACC-62 melanoma, 97%; in the test with LOX IMVI melanoma it was -84.7% (active). For the same molecule, the results for the growth in the test on SK-MEL-28 melanoma and in the test with SK-MEL-2 melanoma were -90.7% (active) and 96.3%, respectively.

On to `COc1ccc(Nc2nc3ccc(NC(=O)NC4CCCCC4)cc3[nH]c2=O)cc1`, for which the growth in the test on K-562 leukemia was 77.1%; in the test with MALME-3M melanoma, 102%; with MDA-MB-231 breast, 70.8%; in the test with RXF 393 renal, 48.1%; in the test with SF-268 CNS it was 91.4%; in the test on SF-295 CNS, 82.6%. The growth is 68.8% with SF-539 CNS; 90.4% in the test on UACC-257 melanoma; 103% in the test on M14 melanoma; 83.2% with HCT-15 colon; 106% in the test on HT29 colon; 82.6% in the test with SNB-75 CNS. Moreover, the growth with SNB-19 CNS was 100%; in the test with U251 CNS it was 86.2%; in the test with PC-3 prostate it was 94.7%; in the test on SK-MEL-5 melanoma it was 90.9%; in the test with UACC-62 melanoma, 94.6%; with LOX IMVI melanoma, 96.2%. Further, the growth in the test on SK-MEL-28 melanoma is 93.1%; with SK-MEL-2 melanoma, 111%.

As to `CS(=O)(=O)Nc1ccc(Nc2c3ccccc3nc3cc([N+](=O)[O-])ccc23)cc1`, the growth in the test with K-562 leukemia was 7.9% (active); with MALME-3M melanoma, 22.6%; in the test on MDA-MB-231 breast it was 50.9%; with RXF 393 renal it was 34.5%; in the test on SF-268 CNS, 11.6%; in the test on SF-295 CNS it was 4.34% (active). The growth is 24.4% with SF-539 CNS; 44.6% in the test on UACC-257 melanoma; 4.52% (active) with M14 melanoma; 6.81% (active) in the test with HCT-15 colon; 11.8% in the test with HT29 colon; 41.3% in the test on SNB-75 CNS. The growth in the test on SNB-19 CNS was 43.3%; with U251 CNS it was 21%; with PC-3 prostate it was 44.4%; with SK-MEL-5 melanoma it was 13.5%; in the test on UACC-62 melanoma, 32.2%; in the test with LOX IMVI melanoma, -27.1% (active). Further, the growth is 43.4% with SK-MEL-28 melanoma and 23.3% with SK-MEL-2 melanoma.

As for `CCOC(=O)C(CSC(c1ccccc1)(c1ccccc1)c1ccccc1)NC(=O)C(CSC(c1ccccc1)(c1ccccc1)c1ccccc1)NC(c1ccccc1)(c1ccccc1)c1ccccc1` (stereo not given), the growth with K-562 leukemia was 112%; in the test with MALME-3M melanoma, 108%; in the test with MDA-MB-231 breast it was 108%; in the test with RXF 393 renal, 97.4%; in the test with SF-268 CNS, 110%; with SF-295 CNS it was 86.7%. The growth in the test with SF-539 CNS was 112%; in the test with UACC-257 melanoma it was 88.8%; in the test on M14 melanoma, 111%; with HCT-15 colon, 100%; in the test on HT29 colon, 113%; in the test on SNB-75 CNS, 86.8%. In addition, the growth with SNB-19 CNS is 107%; in the test on U251 CNS, 97.3%; with PC-3 prostate, 102%; in the test on SK-MEL-5 melanoma, 98.6%; in the test on UACC-62 melanoma, 113%; in the test on LOX IMVI melanoma it was 99.6%. Further, the values for the growth with SK-MEL-28 melanoma and in the test with SK-MEL-2 melanoma were 99.8% and 115%, respectively.

With `O=C1/C(=C\c2ccc(F)cc2)CN(C(=O)c2ccccc2)C/C1=C\c1ccc(F)cc1`, the growth with K-562 leukemia was 4.01% (active); with MALME-3M melanoma, 8.3% (active); in the test with MDA-MB-231 breast, -25.9% (active); in the test with RXF 393 renal it was 26.6%; in the test on SF-268 CNS, 26%; with SF-295 CNS it was -3.21% (active). In addition, the growth is 69.2% in the test on SF-539 CNS; 36.5% with UACC-257 melanoma; 4.22% (active) with M14 melanoma; 1.64% (active) in the test with HCT-15 colon; -50.9% (active) in the test on HT29 colon; 48.1% with SNB-75 CNS. Further, the growth in the test on SNB-19 CNS was 61.3%; in the test with U251 CNS, -25% (active); in the test with PC-3 prostate, 22.1%; in the test with SK-MEL-5 melanoma, 34.3%; with UACC-62 melanoma, 4.27% (active); with LOX IMVI melanoma it was -55.9% (active). Further, the growth in the test with SK-MEL-28 melanoma was 34.8%; with SK-MEL-2 melanoma, 54.8%.

With `OCC1OC(n2cnc3c(N/N=C\c4ccccn4)ncnc32)C(O)C1O` (stereo not given), the growth with K-562 leukemia is 17.6%; with MALME-3M melanoma, -14.6% (active); in the test with MDA-MB-231 breast, 42.5%; in the test on RXF 393 renal it was 33.4%; with SF-268 CNS, 21.5%; in the test with SF-295 CNS, -1.12% (active). The growth with SF-539 CNS was 9.72% (active); in the test with UACC-257 melanoma it was 38%; in the test on M14 melanoma, 8.81% (active); in the test with HCT-15 colon it was 25.8%; in the test with HT29 colon, 34.5%; with SNB-75 CNS, 40.3%. For the same molecule, the growth in the test on SNB-19 CNS is 34.5%; in the test with U251 CNS, 25.1%; with PC-3 prostate, 21%; with SK-MEL-5 melanoma, -10.1% (active); with UACC-62 melanoma, 22%; with LOX IMVI melanoma, 11.2%. Also, the growth in the test with SK-MEL-28 melanoma is 38%; with SK-MEL-2 melanoma it was 58.2%.

Consider `Cc1cccc(C)c1NC(=O)c1sc2nc3c(cc2c1N)C(=O)CCC3`, for which the growth in the test with K-562 leukemia is 64%; in the test with MALME-3M melanoma, 74.7%; in the test on MDA-MB-231 breast, 79%; with RXF 393 renal, 94.4%; in the test on SF-268 CNS, 103%; in the test with SF-295 CNS it was 49.9%. For the same molecule, the growth was 101% in the test on SF-539 CNS; 73.7% with UACC-257 melanoma; 87.3% in the test on M14 melanoma; 60.3% in the test with HCT-15 colon; 85.6% in the test on HT29 colon; 82.6% in the test on SNB-75 CNS. The growth was 66.5% in the test with SNB-19 CNS; 85.6% in the test on U251 CNS; 70.2% in the test with PC-3 prostate; 57.7% in the test with SK-MEL-5 melanoma; 67.4% in the test with UACC-62 melanoma; 91.3% with LOX IMVI melanoma. Moreover, the figures for the growth with SK-MEL-28 melanoma and in the test on SK-MEL-2 melanoma were 81.3% and 69.7%, respectively.
